The source of these data is PubChem BioAssay (Tox21).

Experiment [1] is described as follows: Nuclear factor erythroid 2-related factor 2/antioxidant responsive element (Nrf2/ARE) small molecule agonists: qHTS cell viability counter screen in human keratinocytes (AID 1919968; active = well fitted curve in the direction sought with a large enough effect in the repeat runs; an effect the other way counts as inactive or inconclusive; also: nearly all actives have a fitted effect of over 55% in size; also: potency is read from the fitted curve at half-maximal effect). The method, boiled down:
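Cytotoxicity was multiplexed with the Nrf2/ARE luciferase assay in the same wells. Stably transfected HaCaT keratinocytes were treated with test compounds for 23 h at 37 C. Cell viability was then measured by CellTiter-Fluor fluorescence.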
(qHTS replaces the single test concentration by a dilution series.)

Experiment [2] can be described thus: Nuclear factor erythroid 2-related factor 2/antioxidant responsive element (Nrf2/ARE) small molecule agonists: luciferase reporter gene qHTS assay in human keratinocytes (AID 1919969). Also: nearly all actives have a fitted effect of over 35% in size.
For experiment [3], the target named is KiSS-1 receptor (Homo sapiens) (UniProt Q969F8). The experiment is described as follows: Human kisspeptin (KISS1R) small molecule agonists, calcium flux assay in KISS1R-HEK293 cells (AID 1920064; active = well fitted curve in the direction sought with a large enough effect in the repeat runs; an effect the other way counts as inactive or inconclusive). In short, it runs like this: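 Agonist activity is monitored as intracellular calcium rise in engineered HEK293 cells carrying human KISS1R. Cells are dye-loaded for 1 h at 37 C before compound addition, and fluorescence is recorded for 3 min.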
Sequence of KiSS-1 receptor (Homo sapiens) (Q969F8 whole entry, looked up): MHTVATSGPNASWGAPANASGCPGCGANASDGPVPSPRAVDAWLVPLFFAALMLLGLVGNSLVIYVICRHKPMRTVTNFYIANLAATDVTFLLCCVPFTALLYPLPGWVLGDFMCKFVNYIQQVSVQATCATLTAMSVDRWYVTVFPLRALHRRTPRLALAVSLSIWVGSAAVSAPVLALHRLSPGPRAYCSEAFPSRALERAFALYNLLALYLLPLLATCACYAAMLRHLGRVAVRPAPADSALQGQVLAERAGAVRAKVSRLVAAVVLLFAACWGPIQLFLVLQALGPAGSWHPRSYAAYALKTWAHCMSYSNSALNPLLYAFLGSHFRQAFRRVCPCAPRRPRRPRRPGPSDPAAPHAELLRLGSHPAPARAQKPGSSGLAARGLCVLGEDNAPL
For orientation: Calcium assays in cells follow changes in intracellular calcium, usually with a dye or a luminescent sensor.

A short description of experiment [4]: p53 small molecule agonists, cell-based qHTS assay with human liver microsomes (AID 1963577). The method, boiled down: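 p53RE-bla reporter cells were pre-incubated 5 h at 37 C, then treated with compounds plus human liver microsomes (0.5 mg/mL final) and NADPH (0.5 mg/mL final) for 16 h at 37 C. Beta-lactamase activity was read by LiveBLAzer fluorescence after 2 h at room temperature.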

The nature of experiment [5]: p53 small molecule agonists, cell-based qHTS assay with human liver microsomes: qHTS cell viability counter screen (AID 1963579). Also: nearly all actives have a fitted effect of over 45% in size. The method, boiled down: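 p53RE-bla cells (4,000/well) were pre-incubated 5 h at 37 C, then given compounds in DMSO plus human liver microsomes (0.5 mg/mL final) and NADPH (0.5 mg/mL final) for 16 h at 37 C. Viability was read by CellTiter-Glo luminescence.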

Experiment [6] can be described thus: p53 small molecule agonists, cell-based qHTS assay with rat liver microsomes: qHTS cell viability counter screen (AID 1963580). Also: nearly all actives have a fitted effect of over 45% in size. The method, boiled down:
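Counter screen for cytotoxicity under metabolic activation: rat liver microsomes and NADPH, 0.5 mg/mL final each, added with compounds to p53RE-bla HCT-116 cells; 16 h at 37 C, then ATP luminescence read.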

Experiment [7] is described as follows: p53 small molecule agonists, cell-based qHTS assay: qHTS cell viability counter screen (AID 1963581). Also: nearly all actives have a fitted effect of over 45% in size. In short, it runs like this: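 Viability was counter-screened in parallel with the p53 agonist reporter by measuring intracellular ATP luminescence in the same HCT-116 p53RE-bla wells after 16 h compound treatment at 37 C.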
Experiment [8] can be described thus: p53 small molecule agonists, cell-based qHTS assay (AID 1963582; active = well fitted activation curve with a large enough effect in the signal ratio in the repeat runs, not every such curve was filed as active; the % refers to the signal ratio). In short, it runs like this:
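Cells carrying a p53-responsive bla reporter are treated with test compounds for 16 h at 37 C; beta-lactamase activity is then detected with LiveBLAzer B/G FRET substrate after 2 h at room temperature.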

Experiment [9] concerns the target 5-hydroxytryptamine receptor 2A (Homo sapiens) (UniProt P28223). Put plainly: 5-hydroxytryptamine receptor 2A (HTR2A) small molecule antagonists, cell-based qHTS assay (AID 1963586). Also: nearly all actives have a fitted effect of over 45% in size. In short, it runs like this: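 CHO cells stably expressing human HTR2A were plated for 18 h at 37 C, then loaded with calcium dye for 1 h. Compounds were preincubated 5 min at room temperature before DOI (4 nM solution) was added. Kinetic fluorescence was read for 3 min.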

For experiment [10] the target is unchanged. Put plainly: 5-hydroxytryptamine receptor 2A (HTR2A) small molecule agonists, cell-based qHTS assay (AID 1963587). Also: nearly all actives have a fitted effect of over 30% in size. In short, it runs like this: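 HTR2A-CHO cells, plated 18 h at 37 C/5% CO2, dye-loaded 1 h at 37 C; compounds in DMSO added by pin tool (agonist mode). Intracellular calcium flux read as kinetic fluorescence on FDSS over 2 min at 1 s intervals.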

For experiment [11], the target named is Muscarinic acetylcholine receptor M1 (Homo sapiens) (UniProt P11229). The experiment is described as follows: Cholinergic receptor muscarinic 1 (CHRM1) small molecule antagonists, cell-based qHTS assay (AID 1963588). Also: nearly all actives have a fitted effect of over 40% in size. In short, it runs like this:
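Compounds were tested at 15 concentrations in three independent runs. Dye-loaded CHRM1-CHO cells were exposed 5 min at room temperature before stimulation by acetylcholine added at 50nM. Intracellular calcium was read kinetically on FDSS for 3 min.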

For experiment [12] the target is unchanged. The experiment is described as follows: Cholinergic receptor muscarinic 1 (CHRM1) small molecule agonists, cell-based qHTS assay (AID 1963589). Also: nearly all actives have a fitted effect of over 35% in size. The method, boiled down:
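Cells were plated and incubated 18 h at 37 C/5% CO2, loaded with calcium dye for 1 h at 37 C, then treated with compounds in DMSO. Fluorescence was recorded kinetically at 1 sec intervals.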

A short description of experiment [13]: cAMP Responsive Elements (CRE) small molecule agonists, cell-based qHTS assay (AID 1963590). The method, boiled down:
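Cells carrying a CRE-driven beta-lactamase reporter (HEK 293T) are seeded, incubated overnight (18 h), and treated with test compounds for 3 h at 37 C; reporter activity is then detected with a FRET substrate after 2 h at room temperature.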

Experiment [14] can be described thus: cAMP Responsive Elements (CRE) small molecule antagonists, cell-based qHTS assay (AID 1963591; active = well fitted inhibition curve with a large enough effect in the signal ratio in the repeat runs, not every such curve was filed as active; the % refers to the signal ratio). The method, boiled down:
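Cells (CRE-bla HEK 293T, DMEM with 10% dialyzed FBS and 25 mM HEPES) are seeded and incubated 18 h. Compounds are added with NKH477 agonist at 0.25 uM final for 3 h, then FRET substrate for 2 h.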

Experiment [15] has as its target Beta-2 adrenergic receptor (Homo sapiens) (UniProt P07550). Put plainly: Adrenergic beta2 receptor (ADRB2) small molecule antagonists, cell-based qHTS assay (AID 1963592). Also: series mostly up to about 92 µM; nearly all actives have a fitted effect of over 50% in size. The method, boiled down: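 Assay format: CHO-ADRB2 cells, 18-20hr seeding at 37C/5% CO2, then compound plus 1nM isoproterenol agonist mix for 0.5hr RT. Homogeneous time-resolved fluorescence cAMP detection after 1hr, expressed as 665/615 nm ratio.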

Experiment [16] has the same target. The experiment is described as follows: Adrenergic beta2 receptor (ADRB2) small molecule agonists, cell-based qHTS assay (AID 1963593).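 Also: CHO cells stably overexpressing human ADRB2.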 In short, it runs like this:
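CHO cells stably over-expressing ADRB2 were plated overnight at 37C, then dosed with compounds plus a stimulation mix containing 100uM IBMX and 25uM Ro-20-1724 for 0.5hr at room temperature. cAMP was measured by HTRF competition, 1hr.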

Experiment [17] deals with D(2) dopamine receptor (Homo sapiens) (UniProt P14416). Put plainly: Dopamine D2 receptor (DRD2) small molecule agonists, cell-based qHTS assay (AID 1963594). Also: nearly all actives have a fitted effect of over 35% in size. The method, boiled down:
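HEK293 cells stably expressing DRD2 were cultured 24 h at 37 C, then given Ro20-1724 (0.1 mM final) and compounds for 10 min at room temperature. NKH477 (200nM) was then added for 30 min. cAMP was read by HTRF.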

The target is the same in experiment [18]. Put plainly: Dopamine D2 receptor (DRD2) small molecule antagonists, cell-based qHTS assay (AID 1963595; active = well fitted inhibition curve with a large enough effect in the signal ratio in the repeat runs, with a control signal flat; the % refers to the signal ratio; also: potency is read from the fitted curve at half-maximal effect). The method, boiled down:
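HTRF cAMP read-out at 665 and 620 nm emission (340 nm excitation). Antagonist mode: compounds were tested against 12 nM quinpirole in DRD2-HEK293 cells, with 200 nM NKH477 raising cAMP and 0.1 mM Ro20-1724 blocking its breakdown.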

The nature of experiment [19]: G protein-coupled receptor (GPCR) small molecule agonists, calcium flux assay: HEK293 wild type cell line counter screen (AID 1920065). In short, it runs like this:
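Seed cells, incubate 18 h (37 C, 5% CO2); add calcium dye, 1 h at 37 C; pin-transfer compounds, ATP control or DMSO; read fluorescence 480/540 nm each second for 3 min.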

Experiment [20] is described as follows: p53 small molecule agonists, cell-based qHTS assay with rat liver microsomes (AID 1963578). In short, it runs like this:
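p53RE-bla cells were exposed to compounds together with rat liver microsomes (0.5 mg/mL final) and NADPH (0.5 mg/mL final) for 16 h at 37 C, then read by LiveBLAzer beta-lactamase fluorescence after 2 h at room temperature.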

Values joined by “and” are separate entries in the source; they are usually repeats but may differ in a detail not shown here. Equal entries are not always repeated. Records with an inconclusive call do not appear. Active and inactive are the calls of the source. Unless noted, calls follow the shape of the full dose curve.

Sequence of Muscarinic acetylcholine receptor M1 (Homo sapiens) (P11229 whole entry, looked up): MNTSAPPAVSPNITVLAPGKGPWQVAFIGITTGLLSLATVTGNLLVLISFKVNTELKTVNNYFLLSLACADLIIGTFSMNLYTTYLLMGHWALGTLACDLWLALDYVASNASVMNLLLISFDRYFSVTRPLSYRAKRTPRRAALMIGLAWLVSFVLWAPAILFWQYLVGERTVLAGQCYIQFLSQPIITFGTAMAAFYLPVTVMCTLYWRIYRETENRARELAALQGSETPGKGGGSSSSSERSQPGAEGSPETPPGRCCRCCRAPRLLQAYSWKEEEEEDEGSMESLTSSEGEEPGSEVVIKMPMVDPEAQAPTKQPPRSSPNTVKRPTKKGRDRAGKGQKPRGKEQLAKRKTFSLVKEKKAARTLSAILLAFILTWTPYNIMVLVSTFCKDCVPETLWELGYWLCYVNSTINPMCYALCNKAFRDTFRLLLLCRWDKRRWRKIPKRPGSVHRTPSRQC
Sequence of 5-hydroxytryptamine receptor 2A (Homo sapiens) (P28223 whole entry, looked up): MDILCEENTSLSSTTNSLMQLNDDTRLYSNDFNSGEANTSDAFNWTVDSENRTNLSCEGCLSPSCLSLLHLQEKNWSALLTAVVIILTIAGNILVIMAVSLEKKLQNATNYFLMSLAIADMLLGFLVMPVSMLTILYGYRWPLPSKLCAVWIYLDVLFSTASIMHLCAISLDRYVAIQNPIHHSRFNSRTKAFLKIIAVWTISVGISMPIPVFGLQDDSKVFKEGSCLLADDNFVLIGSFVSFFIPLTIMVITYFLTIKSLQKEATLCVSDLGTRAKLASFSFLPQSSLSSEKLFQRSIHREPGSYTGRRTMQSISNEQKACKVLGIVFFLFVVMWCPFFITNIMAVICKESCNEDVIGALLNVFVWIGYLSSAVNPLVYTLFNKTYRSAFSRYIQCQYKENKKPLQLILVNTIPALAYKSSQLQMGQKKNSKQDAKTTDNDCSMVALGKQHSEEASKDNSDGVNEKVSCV
Sequence of Beta-2 adrenergic receptor (Homo sapiens) (P07550 whole entry, looked up): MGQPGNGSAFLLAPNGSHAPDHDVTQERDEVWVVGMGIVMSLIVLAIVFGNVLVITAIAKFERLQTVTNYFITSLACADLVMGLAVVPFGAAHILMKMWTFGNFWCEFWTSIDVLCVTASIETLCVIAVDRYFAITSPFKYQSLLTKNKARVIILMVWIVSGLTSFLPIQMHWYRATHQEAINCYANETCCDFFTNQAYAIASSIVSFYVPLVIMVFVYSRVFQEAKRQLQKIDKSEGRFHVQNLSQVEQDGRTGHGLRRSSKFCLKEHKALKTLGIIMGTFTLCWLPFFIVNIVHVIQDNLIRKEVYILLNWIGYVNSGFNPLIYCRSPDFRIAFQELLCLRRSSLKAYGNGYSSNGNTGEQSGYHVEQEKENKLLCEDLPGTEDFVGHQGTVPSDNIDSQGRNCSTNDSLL
Sequence of D(2) dopamine receptor (Homo sapiens) (P14416 whole entry, looked up): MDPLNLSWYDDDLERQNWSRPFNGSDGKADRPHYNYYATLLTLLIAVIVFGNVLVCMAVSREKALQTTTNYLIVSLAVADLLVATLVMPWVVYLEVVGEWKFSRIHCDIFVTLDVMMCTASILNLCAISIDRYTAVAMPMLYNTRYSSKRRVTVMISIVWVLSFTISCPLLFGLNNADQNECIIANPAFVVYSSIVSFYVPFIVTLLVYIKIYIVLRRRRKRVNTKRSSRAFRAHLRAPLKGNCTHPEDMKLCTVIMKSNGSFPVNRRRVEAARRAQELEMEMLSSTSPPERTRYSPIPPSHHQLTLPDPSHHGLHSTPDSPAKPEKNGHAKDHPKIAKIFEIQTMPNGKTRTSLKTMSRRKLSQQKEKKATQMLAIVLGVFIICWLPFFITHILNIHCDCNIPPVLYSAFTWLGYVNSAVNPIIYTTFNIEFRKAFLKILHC

Turning to `CN1N=C(C(N)=O)CCC1=O`, the Potency entry in [1], in [2], in experiment [3], in experiment [4], in experiment [5] and in experiment [6] was “inactive” in each case. For the same compound, the Potency result in [7], in [8], in experiment [9], in experiment [10], in experiment [11] and in [12] was “inactive” throughout. In addition, the Potency result in experiment [13], in experiment [14], in [15], in experiment [16], in experiment [17] and in [18] was “inactive” each time.

Regarding `CC(C)CNCC(C)C`, the Potency result in experiment [1], in [2], in experiment [3], in experiment [19], in [20] and in [5] was “inactive” each time. The Potency result in experiment [6], in experiment [7], in experiment [8], in experiment [9], in experiment [10] and in experiment [11] was “inactive” in each case. In addition, the Potency result in experiment [12], in [13], in [14], in [15], in experiment [17] and in experiment [18] was “inactive” each time.

Regarding `O=C(C(=O)c1ccccc1)c1ccccc1`, the Potency result in experiment [1], in experiment [2], in [3], in experiment [19], in experiment [4] and in experiment [5] was “inactive” in each case. Besides, the Potency result in experiment [6], in experiment [7], in [8], in experiment [9], in experiment [10] and in experiment [11] was “inactive” in each case. In addition, the Potency entry in [12], in experiment [13], in experiment [15], in experiment [16], in [17] and in experiment [18] was “inactive” throughout.

As to `C=CC(=O)NCOCCCC`, the Potency entry in experiment [1], in [2], in [3], in experiment [19], in [5] and in [6] was “inactive” in each case. Besides, the Potency result in [7], in experiment [9], in experiment [10], in [11], in [12] and in experiment [13] was “inactive” throughout. Further, the Potency result in experiment [14], in experiment [15], in [16] and in [17] was “inactive” each time.

For `Clc1ccc2c(c1)C(N1CCNCC1)=Nc1ccccc1O2`, the Potency in [1] was 61.1 µM (active); in experiment [18] it was 13.7 µM (active) and 8.41 µM (active). Further, the Potency result in experiment [2], in experiment [3], in experiment [19], in experiment [5], in experiment [6] and in experiment [13] was “inactive” throughout. The Potency result in [14], in experiment [15] and in experiment [17] was “inactive” each time.

Consider `COC(=O)CC(C(C)=O)C(=O)OC` (configuration not stated), for which the Potency result in [1], in experiment [2], in [3], in [19], in experiment [4] and in experiment [20] was “inactive” throughout. Also, the Potency entry in experiment [7], in [8], in [9], in [10], in experiment [12] and in [13] was “inactive” in each case. Moreover, the Potency result in experiment [14], in [15], in experiment [16] and in experiment [18] was “inactive” in each case.

As to `COc1cccc(Br)c1`, the Potency entry in experiment [1], in experiment [2], in [3], in [4], in [5] and in [6] was “inactive” each time. The Potency result in [7], in [8], in experiment [9], in experiment [11], in [12] and in experiment [13] was “inactive” throughout. Besides, the Potency result in experiment [14], in experiment [15], in experiment [16] and in experiment [17] was “inactive” throughout.

In the case of `CCCCCCN`, the Potency entry in experiment [1], in experiment [2], in experiment [19], in experiment [4], in [20] and in experiment [5] was “inactive” each time. The Potency result in experiment [6], in experiment [7], in experiment [8], in [9], in experiment [10] and in experiment [11] was “inactive” in each case. The Potency result in experiment [12], in experiment [13], in [14], in [15], in experiment [16] and in experiment [17] was “inactive” each time. The Potency result in experiment [18] was “inactive”.
